Molecules are shown by their SMILES. Results filed as inconclusive are left out. Where a call stands in place of a potency, no number is given. The source made the active and inactive calls. Calls come from the whole dose curve; as a rule, active = well fitted inhibition curve with a large enough effect; inconclusive = small, poorly fitted or top-dose-only effect; inactive = no such curve, though single readings can be large or run the other way.
Potency is the fitted concentration of half-maximal effect.

The subject of one assay is Zika virus NS2B-NS3 protease (unlinked complex). Put plainly: Primary screen GU Rhodamine qHTS for Zika virus inhibitors: Unlinked NS2B-NS3 protease assay (AID 1347159). Note: nearly all actives have a fitted effect of over 60% in size. The following applies: Recombinant ZIKV NS2B-NS3 protease, Rhodamine110 substrate fluorescence; series mostly up to 107 µM. The gist of the method: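 A qHTS format was used, with compound concentrations ranging up to 114 microM. Each compound was preincubated with 25 nM NS2B-NS3 protease, and the substrate was then added at 1.5 microM. Curves were fitted with a 4-parameter Hill model.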
Background: In qHTS, concentration-response curves come from the screen itself.
`C=C[C@]1(C)C[C@H](O)[C@H]2C(=C)C(=O)O[C@@H]2[C@H]1C(=C)CO`: the Potency result was “inactive”.

As for `COc1cc(CCc2cc(NC(=O)c3ccc(N4CC(C)NC(C)C4)cc3)n[nH]2)cc(OC)c1` (centres undefined), the Potency entry was “inactive”.

Take `CN(C)CCOc1cc(NS(=O)(=O)c2c(Cl)cc(C(F)(F)F)cc2Cl)ccc1Cl`: the Potency was 5.62 µM (active).

On to `c1ccc(-c2cnn3cc(-c4ccc(OCCN5CCOCC5)cc4)cnc23)cc1`, for which the Potency entry was “inactive”.

For `COc1ccc(NC(=O)c2ccc(-c3ccc(-c4nnc(C)o4)cc3C)cc2)cc1N1CCN(C)CC1`, the Potency entry was “inactive”.

`CC1CCCC[C@H]2C(=O)C=C[C@H](O)[C@@H]2CC(=O)O1` (some centres undefined): the Potency result was “inactive”.

`CC(C)CC(=O)c1c(O)cc2c(c1O)C(CC(C)C)C1=C(O2)C(C)(C)C(=O)C(C)(C)C1=O` (centres undefined): the Potency is 8.91 µM (active).

In the case of `CCC1C(=O)N(C)c2cnc(Nc3ccc(C(=O)NC4CCN(C)CC4)cc3OC)nc2N1C1CCCC1` (centres undefined), the Potency entry is “inactive”.

In the case of `CNc1nc(Nc2ccc(C(=O)N3CCOCC3)cc2OC)nc2[nH]cc(Cl)c12`, the Potency entry was “inactive”.

`COc1ccc(S(=O)(=O)Nc2c(C)cc(C)cc2C)cc1`: the Potency entry was “inactive”.

For `C=CC(=O)N1CCC(Oc2cc3c(Nc4ccc(Cl)c(Cl)c4F)ncnc3cc2OC)CC1`, the Potency entry was “inactive”.

As for `Cc1[nH]c2ccccc2c1CCNCc1ccc(/C=C/C(=O)NO)cc1`, the Potency entry is “inactive”.

Take `CCC(=C(c1ccc(OCCN2CCCC2)cc1)c1ccc(OCCN2CCCC2)cc1)c1ccccc1`: the Potency entry was “inactive”.

Take `C=CS(=O)(=O)NC1CCN(C(=O)CNc2cc(I)c(Cl)cc2OC)CC1`: the Potency entry was “inactive”.

On to `Cc1nc2ccc(CN(C)c3ccc(C(=O)NC(CCC(=O)O)C(=O)O)s3)cc2c(=O)[nH]1` (centres undefined), for which the Potency result was “inactive”.

Consider `O=C(NCCCc1ccccc1)c1cccc(-c2cc(O)c3ncccc3c2)c1`, for which the Potency was 89.1 µM (active).

For the compound `COc1cc(CCO)ccc1O[C@@H]1O[C@H](CO)[C@@H](O)[C@H](O)[C@H]1O`, the Potency result is “inactive”.

As to `C/C=C\NC(=O)C1NC(=O)C(CC(N)=O)NC(=O)C(NC(=O)C(=O)C(C)CC)Cc2ccc(O)c(c2)-c2cccc3c2NC(=O)C3(O)C1O` (centres undefined), the Potency entry is “inactive”.

In the case of `O=C(Nc1nnc(-c2ccc3c(c2)OCCO3)o1)C1CCCCC1`, the Potency result was “inactive”.

As for `COc1cc2nc(C3CC3)nc(N3CCN(c4ccccc4OC)CC3)c2cc1OC`, the Potency entry is “inactive”.

As to `COC1CC/C=C(\C)C(=O)Nc2cc(O)cc(c2)CC(C)CC(OC)C(O)C(C)/C=C(\C)C1OC(N)=O` (centres undefined), the Potency result was “inactive”.

With `C=CC(=O)Nc1cccc(Nc2nc(Nc3ccc(NC4CN(CCF)C4)cc3OC)ncc2C(F)(F)F)c1`, the Potency result is “inactive”.

On to `CCNC1(C(N)=O)CCN(c2ncnc3c2nc(-c2ccccc2Cl)n3-c2ccc(Cl)cc2)CC1`, for which the Potency entry is “inactive”.

As for `Cc1noc(C)c1-c1cc(O)cc(C(O)c2ccccc2)c1` (centres undefined), the Potency entry was “inactive”.

As to `CCC(C)C(=O)OC12C(OC(C)=O)C(C)C3(O)C(C=C(CO)CC4(O)C(=O)C(C)=CC43)C1C2(C)C` (centres undefined), the Potency result is “inactive”.

Another assay relates to Zika virus NS2B-NS3 protease (linked construct). Put plainly: Primary screen NINDS Rhodamine qHTS for Zika virus inhibitors (AID 1347160). Note: nearly all actives have a fitted effect of over 55% in size. Conditions: purified NS2B-NS3 protease, Rhodamine110 substrate fluorescence; series mostly up to 57.1 µM. The gist of the method:
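Kinetic fluorescence (Ex 480 nm, Em 540 nm) over 15 min with 1.5 microM Rhodamine110 peptide and 25 nM linked protease.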
On to `C=C[C@]1(C)C[C@H](O)[C@H]2C(=C)C(=O)O[C@@H]2[C@H]1C(=C)CO`, for which the Potency entry was “inactive”.

Consider `CC1(C)CC[C@]2(C(=O)O[C@@H]3O[C@H](CO)[C@@H](O)[C@H](O)[C@H]3O)CC[C@]3(C)C(=CCC4[C@@]5(C)CC[C@H](O[C@@H]6O[C@H](C(=O)O)[C@H](O)[C@H](O)[C@H]6O)C(C)(C)C5CC[C@]43C)[C@@H]2C1` (some centres undefined), for which the Potency entry is “inactive”.

`COc1cc(CCc2cc(NC(=O)c3ccc(N4CC(C)NC(C)C4)cc3)n[nH]2)cc(OC)c1` (centres undefined): the Potency entry was “inactive”.

With `Cc1cc(F)ccc1[C@H]1C[C@@H](N2CCN3C(=O)CC[C@H]3C2)CCN1C(=O)N(C)[C@H](C)c1cc(C(F)(F)F)cc(C(F)(F)F)c1`, the Potency result is “inactive”.

As to `CCOc1ccc(S(=O)(=O)N2CCCCCC2)c2ccccc12`, the Potency entry is “inactive”.

On to `C/C=C(\C)C(=O)OC1C=C(C)CC(OC(=O)c2ccc(O)cc2)C2C1(C)CCC2(O)C(C)C` (centres undefined), for which the Potency result is “inactive”.

For `CN(C)CCOc1cc(NS(=O)(=O)c2c(Cl)cc(C(F)(F)F)cc2Cl)ccc1Cl`, the Potency result was “inactive”.

Turning to `c1ccc(-c2cnn3cc(-c4ccc(OCCN5CCOCC5)cc4)cnc23)cc1`, the Potency entry is “inactive”.

Regarding `COc1ccc(NC(=O)c2ccc(-c3ccc(-c4nnc(C)o4)cc3C)cc2)cc1N1CCN(C)CC1`, the Potency entry is “inactive”.

As to `CC1CCCC[C@H]2C(=O)C=C[C@H](O)[C@@H]2CC(=O)O1` (some centres undefined), the Potency entry is “inactive”.

`CC(C)CC(=O)c1c(O)cc2c(c1O)C(CC(C)C)C1=C(O2)C(C)(C)C(=O)C(C)(C)C1=O` (centres undefined): the Potency was 7.82 µM (active).

`CCC1C(=O)N(C)c2cnc(Nc3ccc(C(=O)NC4CCN(C)CC4)cc3OC)nc2N1C1CCCC1` (centres undefined): the Potency entry is “inactive”.

Take `CNc1nc(Nc2ccc(C(=O)N3CCOCC3)cc2OC)nc2[nH]cc(Cl)c12`: the Potency entry was “inactive”.

Take `COc1cc(F)c(C(C)C)cc1-c1ccc(C(F)(F)F)cc1CN1C(=O)OC(c2cc(C(F)(F)F)cc(C(F)(F)F)c2)C1C` (centres undefined): the Potency result was “inactive”.

With `CCCc1cc(C)n(C)c(=O)c1CN(C)C(=O)c1cc(-c2ccc(N3CCN(C(C)C)CC3)nc2)cc2c1cnn2C(C)C`, the Potency result is “inactive”.

With `NC(N)=N/N=C/c1ccccc1Cl`, the Potency entry is “inactive”.

In the case of `COc1ccc(S(=O)(=O)Nc2c(C)cc(C)cc2C)cc1`, the Potency entry is “inactive”.

On to `CC(=O)O[C@@H]1CC2C(C)(C)C(=O)C=C[C@]2(C)C2CC[C@@]3(C)[C@H](c4ccoc4)OC(=O)[C@H]4O[C@]43[C@@]21C` (some centres undefined), for which the Potency result was “inactive”.

As for `C=CC(=O)N1CCC(Oc2cc3c(Nc4ccc(Cl)c(Cl)c4F)ncnc3cc2OC)CC1`, the Potency entry was “inactive”.

With `Cc1[nH]c2ccccc2c1CCNCc1ccc(/C=C/C(=O)NO)cc1`, the Potency entry was “inactive”.

In the case of `CC(/C=C/C(=O)NO)=C\[C@@H](C)C(=O)c1ccc(N(C)C)cc1`, the Potency entry was “inactive”.

With `CCC(=C(c1ccc(OCCN2CCCC2)cc1)c1ccc(OCCN2CCCC2)cc1)c1ccccc1`, the Potency entry is “inactive”.

Regarding `O=C(NCC1(c2nc(-c3ccccc3)cs2)CCOCC1)c1cccc(-c2noc(C(F)(F)F)n2)c1`, the Potency entry was “inactive”.

In the case of `CNCCC(c1cccs1)c1ccc(O)c2ccccc12` (centres undefined), the Potency result is “inactive”.

On to `C=CS(=O)(=O)NC1CCN(C(=O)CNc2cc(I)c(Cl)cc2OC)CC1`, for which the Potency entry is “inactive”.

Regarding `CC(C)(CNC(=O)c1cccc(-c2noc(C(F)(F)F)n2)c1)c1coc(-c2ccccc2)n1`, the Potency entry was “inactive”.

As to `CC(=O)OC1[C@H]2[C@@H](C[C@@H](C)[C@@H]3C=CC(=O)[C@@]13C)OC(=O)[C@@H]2C` (some centres undefined), the Potency entry is “inactive”.

As to `Cc1nc2ccc(CN(C)c3ccc(C(=O)NC(CCC(=O)O)C(=O)O)s3)cc2c(=O)[nH]1` (centres undefined), the Potency result is “inactive”.

Consider `O=C(NCCCc1ccccc1)c1cccc(-c2cc(O)c3ncccc3c2)c1`, for which the Potency result was “inactive”.

In the case of `COc1cc(CCO)ccc1O[C@@H]1O[C@H](CO)[C@@H](O)[C@H](O)[C@H]1O`, the Potency entry is “inactive”.

Take `C/C=C\NC(=O)C1NC(=O)C(CC(N)=O)NC(=O)C(NC(=O)C(=O)C(C)CC)Cc2ccc(O)c(c2)-c2cccc3c2NC(=O)C3(O)C1O` (centres undefined): the Potency entry is “inactive”.

In the case of `O=C(Nc1nnc(-c2ccc3c(c2)OCCO3)o1)C1CCCCC1`, the Potency result was “inactive”.

`C=CC(C)(O)CC[C@@H]1[C@@]2(C)CCCC(C)(C)C2CC[C@@]1(C)O` (some centres undefined): the Potency result is “inactive”.

Turning to `COc1cc2nc(C3CC3)nc(N3CCN(c4ccccc4OC)CC3)c2cc1OC`, the Potency result is “inactive”.

With `COC1CC/C=C(\C)C(=O)Nc2cc(O)cc(c2)CC(C)CC(OC)C(O)C(C)/C=C(\C)C1OC(N)=O` (centres undefined), the Potency entry was “inactive”.

With `C=CC(=O)Nc1cccc(Nc2nc(Nc3ccc(NC4CN(CCF)C4)cc3OC)ncc2C(F)(F)F)c1`, the Potency result was “inactive”.

Turning to `CCNC1(C(N)=O)CCN(c2ncnc3c2nc(-c2ccccc2Cl)n3-c2ccc(Cl)cc2)CC1`, the Potency result is “inactive”.

As to `Cc1noc(C)c1-c1cc(O)cc(C(O)c2ccccc2)c1` (centres undefined), the Potency entry was “inactive”.

Take `CCC(C)C(=O)OC12C(OC(C)=O)C(C)C3(O)C(C=C(CO)CC4(O)C(=O)C(C)=CC43)C1C2(C)C` (centres undefined): the Potency result is “inactive”.

Values taken from PubChem BioAssay (NCATS).
